# Most compounds without a hit are left out; they make up all but 19% or so of the library.
# Pf growth 96h: inhibits malaria parasite growth, 96 h | 320,000 compounds, 6.9% hits | P. falciparum luciferase reporter growth, 96 h | Potency, µM (series often up to 28.7 µM), for the others: at the highest dose activity change, negative = inhibition, usual class: inhibitors; also: potency is read from the fitted curve at half-maximal effect; % is scaled to controls: 0 for no effect and ±100 for the full control effect
#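 Erythrocytes infected with luciferase-expressing P. falciparum were dispensed at 2% hematocrit and 0.05% parasitemia (final), then incubated with compounds 96 hours at 37 C in 5% CO2. Luminescence after detection reagent addition reported growth.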
# CHX counter: counter-screen hit for Shiga toxin inhibitors, cycloheximide | cell reporter, cycloheximide protein synthesis inhibition counterscreen | max response, % | 300,000 compounds, 12% hits | AID 2314; in the data active = max response mostly above about 13%, no sharp cut-off; inactive = mostly below about 14%; also: read at 38.3 µM for the half of the compounds with a filed dose; 0% is about no effect
# LASV entry inh: blocks Lassa virus binding to or entry into cells; Lassa virus pseudotype entry inhibition, cell reporter; Potency, µM (titrated, usually from 37.9 µM), for inactives: at the top dose activity change, negative = inhibition, most hits filed as inhibitors; 300,000 compounds, 1.2% hits; AID 540256; calls by dose curve; tested in HEK293 cells; also: potency is read from the fitted curve at half-maximal effect; % is scaled to controls: 0 for no effect and ±100 for the full control effect; nearly all actives have a fitted effect of over 50% in size
# Shiga inhibitor: Shiga toxin inhibition | Vero cells, Shiga toxin protein synthesis inhibition reporter | inhibition, % at 38.7 µM | 290,000 compounds, 9.2% hits; in the data active = inhibition mostly above about 28%, no sharp cut-off; inactive = mostly below about 43%; also: 0% is about no effect
# Pf growth 48h: P. falciparum growth inhibition at 48 hours (one generation). AID 504832. P. falciparum luciferase growth in erythrocytes, 48 h. 310,000 compounds, 5.9% hits. Potency, µM (top dose mostly 28.7 µM), inactives show at the highest dose activity change, negative = inhibition, most hits filed as inhibitors; also: potency is read from the fitted curve at half-maximal effect; % is scaled to controls: 0 for no effect and ±100 for the full control effect
#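 Read-out is firefly luciferase luminescence from an integrated reporter in P. falciparum, so falling signal marks reduced parasite growth. Infected erythrocytes were at 2% hematocrit and 0.1% parasitemia (final) in Albumax-supplemented RPMI 1640.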
# MARV entry inh: blocks Marburg virus binding to or entry into cells. Potency, µM (top dose mostly 37.8 µM), for inactives: at the top dose activity change, negative = inhibition, usual class: inhibitors. 300,000 compounds, 1.8% hits. Marburg virus pseudotyped entry inhibition, cell reporter; calls by dose curve; tested in HEK293 cells; also: potency is read from the fitted curve at half-maximal effect; % is scaled to controls: 0 for no effect and ±100 for the full control effect
# Active calls of the source: *; u = inconclusive; x = no result given; [ ] = another dose, or the depositor's remark. Unless noted, calls follow the shape of the dose curve; as a rule, active = well fitted inhibition curve with a large enough effect; inconclusive = small, poorly fitted or top-dose-only effect, or another doubt; inactive = no such curve, though single readings can be large or run the other way.
SMILES,Pf growth 96h,CHX counter,LASV entry inh,Shiga inhibitor,Pf growth 48h,MARV entry inh
Cc1cc(C)cc(N=c2c([N+](=O)[O-])nn(-c3ccc4c(c3)OCCO4)n2O)c1,39%,17*,u,18,49%,u
CCOC(=O)/C(=N\Nc1cc(Cl)ccc1Cl)N1CCN(CC)CC1,3.3µM*,3,0%,-10,u,-14%
COc1ccccc1NC(=O)CN1CCCCCC1,2%,-5,-15%,-4,3%,-5%[46.1 µM]
CCOc1ccccc1NC(=O)c1ccc(C(=O)Nc2ccccc2OCC)cc1,x,x,-22%[46.1 µM],x,x,x
Oc1ccc(Br)cc1/C=N/n1cnc2ccccc21,2.3µM*,41*,-2%,60*,3.3µM*,17%
CSc1nc(SCC(=O)NCc2ccco2)c2c3c(sc2n1)CN(C)CC3,x,x,8%,x,x,-1%
O=C(NNc1ncnc2ccccc12)c1cccc(Cl)c1,60%,31*,x,52*,65%,x
O=C(NC1CCCCC1)c1cc(-c2ccco2)on1,12µM*,36*,u,143*,72%,-23%
Cn1c(=O)[nH]c(=O)c2c1nc(N1CCOCC1)n2CCCSc1ncccn1,-22%,11*,7%,-4,20%,-17%
COc1ccc(C(=O)N2CCCN(C)CC2)cc1S(=O)(=O)N1CCCc2ccccc21,u,26*,-1%,51*,-17%,u
O=C(Nc1ccccc1)Nc1ccc(S(=O)(=O)N2CCCCC2)cc1,-12%,12,-12%,0,u,-16%[46.1 µM]
COc1ccc(COC(=O)C2=C(C)NC(=O)NC2c2ccc(OC)c(OC)c2)cc1 (stereo not given),191%,-3,x,-16,u,x
COc1ccc(OC)c(-c2nc3cc4ccccc4cc3nc2-c2ccccc2)c1,u,-6,-18%,1,u,29%
O=C(NC1C2CC3CC(C2)CC1C3)c1ccc2c(c1)OCO2 (stereo not given),u,28*,6%,36*,-5%,-11%
Cc1cccc(Nc2cc(C)c3c(O)cccc3n2)c1C,1%,32*,u,92*,0.74µM*,u
Cc1ccccc1C(=O)Nc1ccc(NC(=O)c2cccs2)cc1,x,x,-27%[46.1 µM],x,x,x
Cn1nnnc1SCC(=O)N1c2ccccc2Sc2ccccc21,u,-2,4%,-36,-18%,-3%[46.1 µM]
N/C(=N\NC(=O)c1ccccc1Cl)c1cc2ccccc2oc1=O,19%,32,x,49,21%,x
CCn1c(CCNC(=O)c2cccs2)nnc1SCC(=O)Nc1nc(-c2ccccc2)cs1,u,2,-11%,33,12µM*,u
Cc1nc(NC(N)=S)sc1C(=O)Nc1ccccc1,u,1,-3%,-2,44%,15%
COc1cccc(C(=O)NNC(=O)C(=O)Nc2ccc(C)cc2)c1,-1%,11,0%[46.1 µM],51,20%,u
COc1ccc(/C=C2\SC(=NCc3ccccc3)NC2=O)cc1,u,9,-7%,5,u,11%
CN(C1CCCCC1)S(=O)(=O)c1ccc(NC(=O)c2ccco2)cc1,13%,-1,11µM*,-2,u,-6%
CC(=O)N1SC(N)=NC1c1ccccc1 (stereo not given),x,19,1%,64*,1%,6%
Cc1ccc(-c2nn(-c3ccccc3)cc2C(=O)Nc2ccc(C(=O)O)cc2)cc1,u,21*,19%,48*,85%,0%[46.1 µM]
CC1CN(C(=O)COC(=O)c2cc(S(N)(=O)=O)c(Cl)cc2Cl)CC(C)O1 (stereo not given),29%,-8,0%[46.1 µM],6,13%,u
C/C(N)=C(/C#N)C(=O)CSc1nnnn1-c1ccccc1,36%,-3,2%,10,12%,u
COCc1cc(=O)[nH]c(-c2ccccc2)n1,-48%[5.75 µM],10,-2%,1,-17%,13%
O=C(NNC1=C(C(=O)C(F)(F)F)CCC1)c1cccnc1,18%,38*,10%,50,9%,u
CC(C)CNC(=S)Nc1ccccc1F,u,5,-1%,11,44%,2%

# From PubChem BioAssay
